This note sets out measurements from PubChem BioAssay AID1159606 (Sanford-Burnham Center for Chemical Genomics, 2016).

For orientation: inhibition means the relative decrease from the control value, in per cent.

The whole screen tested about 360,000 compounds, of which about 7,300 (2%) were called active. For the sample, actives were picked, then their nearest neighbours and some compounds at random. Unmarked numbers belong to inactive results. Rule as the data show it: active = inhibition above about 50%; inactive = the rest.

This test can be described thus: blockers of TWEAK-induced Fn14 reporter activity – luciferase reporter cells, uHTS, primary screen (AID 1159606). To be noted: TWEAK-stimulated Fn14 reporter cells, luciferase luminescence, 8 h; at 10 µM; active compounds read high.
With `CC/C(O)=C1\C(=O)CC(C)(C)CC1=NCCc1nc2ccccc2[nH]1`, the inhibition was 4.19%.
On to `CCCN(CC(=O)Nc1ccc(OC)c(OC)c1)CC(=O)Nc1ccc(F)c(F)c1F`, for which the inhibition is -5.89%.
As for `CCCn1c(N)c(C(=O)CSc2nc3ccccc3c(=O)n2-c2ccc(OC)cc2)c(=O)[nH]c1=O`, the figure is 2.25%.
With `CCOc1ccc(CCN2C(=O)C(=O)N([C@@H](CC(C)C)CN3CCC[C@H]3CN3C(=O)C(=O)NC[C@@H]3Cc3ccccc3)C[C@@H]2CC(C)C)cc1`, the inhibition is 18.1%.
As for `O=C(Nc1ccc2c(c1)CCC2)c1cccc(S(=O)(=O)N2CCN(c3ccc(F)cc3)CC2)c1`, the figure is 65% (active).
As for `Cc1cccc(C)c1NC(=O)CNC(=O)c1ccc(N2CCOCC2)c([N+](=O)[O-])c1`, the figure is 8.19%; as for `O=C(CNC(=O)C(c1ccccc1)c1ccccc1)N/N=C\c1ccc2c(c1)OCO2`, -46.1%; as for `CCOc1c2ccc(C(=O)NCc3ccc(OC(F)(F)F)cc3)cc2nn1C`, -25.1%.
The figure for `O=C(Nc1ccc(N2CCCC2=O)cc1)c1cncc(Br)c1` is 50.3% (active); for `O=C(NCc1cccc(C(F)(F)F)c1)c1ccc2sc(COCCO)nc2c1` it is -7.3%; for `COc1ccc(CNc2nnnn2C)cc1` it is 2.29%.
Regarding `O=C(NCCC1=CCCCC1)c1ccc(Cl)c([N+](=O)[O-])c1`, the inhibition is -14.2%.
The figure for `O=C1Nc2ccccc2NC(c2ccc3c(c2)OCO3)=C1N(Cc1ccc(F)cc1)C(=O)c1ccco1` is 9.28%; for `Cc1ccc(C)c(NC(=O)CSc2nc3c(oc4ccccc43)c(=O)n2-c2ccccc2)c1` it is 25.1%.
In the case of `COc1ccccc1C(=O)NC(=S)Nc1ccccc1N1CCCCC1`, the inhibition was 53.6% (active).
As for `O=S1(=O)CC(N2CCN(Cc3ccccc3F)CC2)CN1Cc1cn(Cc2cccc(C(F)(F)F)c2)nn1` (stereo not given), the figure is 10.4%.
As for `O=c1oc2ccccc2cc1-c1cn(-c2ccccc2)c(=S)[nH]1`, the figure is 107% (active); as for `CCCOc1ccc(F)cc1-c1cc(C(=O)Nc2ccc(F)c(Cl)c2)[nH]n1`, 76.2% (active).
Consider `Cc1ccc(Cc2c(-c3ccc(C)cc3)nc3c4ccccc4ccn23)cc1`, for which the inhibition was 57.1% (active).
The figure for `CCCCN(CC)C(=O)C1CCCN(S(=O)(=O)c2cccc3nsnc23)C1` (stereo not given) is -6.36%.
The figure for `COc1ccc(C(C#N)Nc2ccccc2C)cc1` (stereo not given) is -0.99%; for `Cn1nccc1C(=O)NC1CCCc2c1cnn2-c1ccc(F)cc1F` (stereo not given) it is 18.5%.
The figure for `CCCCC(CC)C(=O)Nc1ccc(Cl)cn1` (stereo not given) is -8.67%.
For the compound `CC(=O)N1CCC(C(=O)Nc2nc(-c3ccccc3)ns2)CC1`, the inhibition was 14.9%.
As for `COc1ccc(C(C)(NC(C)=O)c2nc(-c3ccc(S(C)(=O)=O)cc3)cs2)cc1` (stereo not given), the figure is -12.5%; as for `COc1cccc(N2CCN(C(=O)Nc3ccc4c(c3)NC(=O)CO4)CC2)c1`, 8.92%.
`Cc1ccc(S(=O)(=O)CCC(=O)OCC(=O)N(C)Cc2ccccc2)cc1`: the inhibition is 4.76%.
On to `COC(=O)CSc1ncnc2c1cnn2-c1ccc(C)cc1C`, for which the inhibition was -11.2%.
For the compound `CCOc1ccc(CCN2C(=O)C(=O)N([C@@H](Cc3ccc(O)cc3)CN3CCC[C@H]3CN3C(=O)C(=O)NC[C@@H]3CC(C)C)C[C@@H]2Cc2ccccc2)cc1`, the inhibition is 20.7%.
On to `COC(=O)[C@]12CCCCC=C1N(Cc1ccccc1)C(=O)[C@H](CC(=O)NCc1ccc(C)o1)C2`, for which the inhibition was 9.51%.
As for `CC1(C)CCSC(/C=C/c2ccccc2)=N1`, the figure is 71.7% (active).
In the case of `COCn1c(C(O)c2ccccc2)cc2ccccc21` (stereo not given), the inhibition is 3.63%.
As for `O=C(Nc1ccc2c(c1)OCCO2)c1ccc(Cl)c(S(=O)(=O)N2CCCCC2)c1`, the figure is 56.7% (active).
As for `COc1ccccc1-n1c(SCC(=O)Nc2cccc(C(=O)O)c2)nnc1-c1ccccc1O`, the figure is 8.74%; as for `Cc1ccc(C)c(N2CCN(C(=O)CCCCCn3c(=S)[nH]c4ccc(N5CCOCC5)cc4c3=O)CC2)c1`, 88.1% (active).
As for `Cc1ccc([C@@H]2CC(=O)[C@@H]3CN(S(=O)(=O)c4ccc(C)cc4)[C@H](c4ccccc4F)C[C@@H]3N2S(=O)(=O)c2ccc(Cl)cc2)cc1`, the inhibition is -13.3%.
As for `Cc1ccc(Oc2cc(NC(=O)CCCn3nc(C)c([N+](=O)[O-])c3C)cc([N+](=O)[O-])c2)cc1`, the figure is 29.9%.
The figure for `COc1ccc(Sc2ccc(NC(=O)c3cccc(Cl)c3)cc2C#N)cc1` is 26.3%.
`COc1cccc2cc(C(=O)N(C)C)c(=O)oc12`: the inhibition is 0.46%.
The figure for `Cc1cc(Cl)c(S(=O)(=O)NCC2CCCO2)cc1OCC(N)=O` (stereo not given) is 3.22%; for `COCCNC(=S)N1CCC(NC(=O)C23CC4CC(CC(C4)C2)C3)CC1` it is 15.9%; for `O=C(CCCC(=O)N(CC(=O)NC1CCCC1)Cc1ccccc1Cl)Nc1ccccn1` it is 5.53%.
The figure for `Cc1cccc(NC(=S)NCCc2ccc(F)cc2)c1C` is 3.93%; for `CN1CCC(N(C)S(=O)(=O)c2ccc(NC(=O)c3cccc(C#N)c3)cc2)CC1` it is 5.91%; for `S=C(Nc1cccnc1)Nc1ccccn1` it is -12.4%.
As for `O=S(=O)(Nc1ccc(OC(F)(F)F)cc1)c1cccc2nonc12`, the figure is -6.65%; as for `O=C1c2ccccc2C(=O)N1CC1c2ccccc2CCN1S(=O)(=O)c1ccccc1` (stereo not given), 4.13%; as for `CN1CCN(c2ccc([N+](=O)[O-])c(Sc3nc4ccccc4[nH]3)c2)CC1`, 17%.
Turning to `CCc1ccccc1OCC(=O)Nc1ccc2c(c1)OCCO2`, the inhibition was -1.57%.
The figure for `O=C(Nc1nnc(C2CC2)s1)c1ccccn1` is 65.5% (active); for `COc1ccc(S(=O)(=O)N2CN(CCc3ccc(OC)c(OC)c3)c3nc4ccccc4nc32)cc1` it is 14%; for `O=C(O)Cc1ccc(NCc2ccccc2Cl)cc1` it is 22.4%.
The figure for `Cc1cc(N/C=C\C(=O)c2ccc(Cl)c(Cl)c2)no1` is -21%.
The figure for `O=C(Nc1cc(C(F)(F)F)ccc1Cl)c1cc2nc3c(c(C(F)(F)F)n2n1)CCCC3` is 76.7% (active).
As for `CC1(C)Cc2ccccc2/C(=C/C(=O)c2ccccc2)N1`, the inhibition is -22.4%.
For the compound `CCCCN1C(=O)CC(N2CCOCC2)C1=O` (stereo not given), the inhibition is -9.74%.
As for `COc1ccc(S(=O)(=O)N2CCOCC2)cc1NC(=O)CC1CC2CCC1C2` (stereo not given), the figure is 3.62%; as for `Cn1cnc2c1c(=O)n(Cc1c(Cl)cccc1Cl)c(=O)n2C`, -7.11%; as for `COC1=CC(=O)OC(C)(c2ccccc2)C1` (stereo not given), 20.1%.
The figure for `C#Cc1ccc([C@@H]2C=C(C(=O)O)O[C@H](OCCCCO)C2)cc1` is -4.22%.
Consider `CCOC(=O)CCP(=O)(O)C(O)(c1ccccc1)c1ccccc1`, for which the inhibition is -6.25%.
The figure for `CCN(CC)S(=O)(=O)c1ccc(C(=O)N2CCN(C3=NS(=O)(=O)c4ccccc43)CC2)cc1` is -0.95%.
`CC(=O)N1Cc2cc(C(=O)NCc3cccc(F)c3)nc(-c3cccc(C4=CCCC4)c3)c2[C@H]1CCO`: the inhibition was -25.9%.
The figure for `OCCc1ccc(NCCc2ccco2)cc1` is -21.3%; for `Cc1cc(C(=O)COc2ccccc2[N+](=O)[O-])c(C)n1-c1cccc(S(=O)(=O)N2CCOCC2)c1` it is 82.7% (active); for `O=C(CSc1nnc(-c2ccco2)o1)NCC(=O)c1ccccc1` it is 7.83%.
The figure for `Cc1nn(-c2ccccc2)c(=O)c2noc(C)c12` is 2.03%.
With `O=C(NCCCO)c1cc2c([nH]c3ccccc32)c(-c2ccc(F)cc2)n1`, the inhibition is 54.8% (active).
As for `CC(=O)C12CC(C)=C(C)CC1CC1C3CCC4=CC(=O)CCC4(C)C3CCC12C` (stereo not given), the figure is -12.9%; as for `Cc1noc(C)c1CSCC(=O)Nc1nc2ccc(Oc3ccccc3)cc2s1`, -4.3%.
The figure for `CCCc1ccc(S(=O)(=O)N2CCN(C(=O)c3cc(C)on3)CC2)cc1` is 23.6%; for `CC(=O)c1c(C)[nH]c(C(=O)COC(=O)c2cccc(S(=O)(=O)N(C)c3ccccc3)c2)c1C` it is 101% (active); for `N#Cc1ccccc1CN1C(=O)S/C(=C/c2cccn2-c2cccc(C(=O)O)c2)C1=O` it is 0.32%.
As for `CC1(C(=O)NCc2cccc3ccccc23)CCN1Cc1ccc(-c2ccccc2)o1` (stereo not given), the figure is 7.77%; as for `CCOC(=O)C1=C(NC(=S)NC(=O)c2ccccc2)c2ccccc2CC1(C)C`, 4.16%; as for `Cc1cc(Br)ccc1NC(=O)c1cnc(N2CCN(c3ccccn3)CC2)c2ccccc12`, 80.5% (active).
As for `C=CCn1c(SCc2nnc(-c3ccccc3)o2)nnc1C(O)c1ccccc1` (stereo not given), the inhibition was -3.86%.
As for `COCCCNC(=O)CCc1nc2cccnc2n1Cc1ccc(OC)cc1`, the figure is 16.3%; as for `CS/C(=C\C(=O)c1ccco1)Nc1ccccc1Cl`, -3.35%.
The figure for `CC1(C(=O)O)CCN1C(=O)/C=C/c1ccccc1` (stereo not given) is 4.71%; for `Oc1c(CN2CCN(c3ccc(F)cc3)CC2)cc(Cl)c2cccnc12` it is 104% (active).
The figure for `CCOC(=O)C1CCCN(C(=O)COc2ccc(N(C)S(=O)(=O)c3ccc(C)cc3)cc2)C1` (stereo not given) is 9.89%.
As for `Cc1cccc(-n2ncc(Cl)c(Cl)c2=O)c1`, the inhibition is 94.7% (active).
Consider `O=C(C1CCCO1)N1CCN(C(=O)C23CC4CC(CC(C4)C2)C3)CC1` (stereo not given), for which the inhibition is -24%.
As for `Cn1c2c(c(=O)n(C)c1=O)C(c1cccc([N+](=O)[O-])c1)Nc1ccccc1O2` (stereo not given), the figure is -3.73%.
As for `CCNC(=O)c1cc2c(c(-c3cccc(-c4cncnc4)c3)n1)[C@H](CCO)N(C(C)=O)C2`, the figure is -9.64%; as for `CC1(C)OC(=O)C2=C(C[C@@H](C3CC3)O[C@H]2c2ccc(Cl)cc2)O1`, 7.97%.
The figure for `COc1ccc(-c2[nH]ncc2/C=N/NC(=O)c2cc(Br)ccc2O)c(OC)c1` is 1.37%; for `Cc1cccc(NC(=O)c2ccc(S(=O)(=O)N(C)c3ccccc3)cc2)n1` it is 31.6%.
For the compound `FC(F)(F)C1CCCN(c2nsc3ccccc23)C1` (stereo not given), the inhibition was 7.5%.
